This is a sample that favours compounds with a hit; in the whole collection about 19% have one here.
IL-1B inflam inh = blocks inflammasome-driven IL-1 beta release. activity change, % at 57.5 µM. actives 4.7% (n = 360,000). THP-1 LPS/ATP IL-1B secretion, AlphaLISA, 16 h; stronger effect = lower value; in the data active = activity change below about -50%; inconclusive = mostly about -30% to -49%
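Secreted IL-1B measured by AlphaLISA bead assay after 16 h compound exposure of THP-1 cells; compounds (final up to 57.5 uM) added 1 h before LPS (250 ng/mL) and ATP (1.25 mM) stimulation; lower signal means less secretion.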
DT40 TDP1 CPT = growth inhibition of DT40 Tdp1-/-;hTDP1 cells with camptothecin (screen for TDP1 inhibitors); chicken DT40 Tdp1-/-;hTDP1 cells + 20 nM CPT, ATP luminescence, 48 h; Potency, µM (series often up to 46.2 µM), inactives show top-dose activity change, negative = growth inhibition, most hits filed as inhibitors; actives 12% (n = 420,000); note: potency is the fitted concentration of half-maximal effect; nearly all actives have a fitted effect of over 55% in size
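Chicken DT40 Tdp1-/- cells stably complemented with human TDP1 were seeded at 400 cells/well in medium containing 20 nM camptothecin, exposed to pin-transferred compounds, and grown at 37 °C for at least 48 hr. Viability was read as ATP luminescence.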
HT1080NT lethal = kills 2HG-producing HT-1080-NT fibrosarcoma cells; HT-1080-NT fibrosarcoma viability, CellTiter-Glo ATP luminescence, 48 h; Potency, µM (highest dose often 46.1 µM), without a hit: at the highest dose activity, negative = less viability, usual class: cytotoxic; actives 1.6% (n = 360,000); AID 686970;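 note: NT is the 2HG producing partner of a matched IDH1 knockdown line; potency is the fitted concentration of half-maximal effect; 0% = DMSO-treated cells and -100% = media-only wells without cells; nearly all actives have a fitted effect of over 55% in size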
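HT-1080-NT fibrosarcoma cells (2HG-overproducing), 750 cells/well in RPMI with 5% FBS, dosed after 2 h and incubated 48 h at 37C. CellTiter-Glo luminescence normalized to DMSO and no-cell wells; concentration-response curves fitted and classed.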
HT1080 IDH1KD tx = HT-1080 IDH1 knockdown cell toxicity (counter line); Potency, µM (top dose mostly 46.1 µM), inactives show top-dose activity, negative = toxicity, usual class: cytotoxic; actives 2% (n = 360,000); HT-1080 IDH1 knockdown viability, ATP luminescence, 48 h;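 note: potency is the fitted concentration of half-maximal effect; 0% = DMSO wells and -100% = cell-free medium wells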
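Knockdown cells (IDH1KD HT-1080) received compounds 2 h after plating at 750 cells/well and were kept 48 h at 37 °C in 5% FBS RPMI. A CellTiter-Glo luminescence read gave % activity for curve fitting.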
ELG1 DNA repair = inhibitors of ELG1-dependent DNA repair in HEK293T cells. HEK293T ELG1-luciferase reporter, luminescence, 16 h; DNA damage induced by 5-fluorouridine. Potency, µM (doses to about 46.1 µM), inactives show at the top dose activity change, negative = inhibition, actives largely listed as inhibitors. actives 2.3% (n = 330,000). AID 504467; note: potency is the fitted concentration of half-maximal effect; nearly all actives have a fitted effect of over 55% in size
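Overnight (16 hr) co-exposure of 2,000 cells/well to 5-fluorouridine and compound at 37 °C preceded detection. Luciferase was quantified via ONE-Glo luminescence; loss of signal denotes inhibition.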
DT40 TDP1 no CPT = qHTS for Inhibitors of human tyrosyl-DNA phosphodiesterase 1 (TDP1): qHTS in cells in absence of CPT; DT40 Tdp1-/- hTDP1 cells, no CPT, ATP luminescence, 48 h; Potency, µM (highest dose often 46.2 µM), for inactives: at the highest dose activity change, negative = growth inhibition, hits mostly inhibitors; actives 15% (n = 420,000); note: potency is the fitted concentration of half-maximal effect; nearly all actives have a fitted effect of over 55% in size
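A cellular qHTS used chicken DT40 cells lacking endogenous Tdp1 but carrying stably transfected human TDP1. Compounds were applied without camptothecin, and cell growth kinetics were judged by ATP-dependent luminescence after ≥48 hr.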
* marks the source's active call; other numbers are inactive results; i = inactive; ? = inconclusive; / = no result shown; ! = a repeat was not active; [ ] = another dose, or the depositor's remark. Unless noted, calls come from the whole dose curve; as a rule, active = well fitted curve in the direction sought with a large enough effect; inconclusive = small, poorly fitted or top-dose-only effect, or another doubt; inactive = no such curve, though single readings can be large; an effect the other way counts as inactive or inconclusive. Unless noted, % is set by controls: 0 for no effect and ±100 for the full control effect.

SMILES	IL-1B inflam inh	DT40 TDP1 CPT	HT1080NT lethal	HT1080 IDH1KD tx	ELG1 DNA repair	DT40 TDP1 no CPT
CCn1c(CCNC(=O)c2cccs2)nnc1SCC(=O)Nc1nc(-c2ccccc2)cs1	-29.5	16.4µM*	1.5%	-6.3%	23.1µM*	10.3µM*
CS(=O)(=O)c1ccc(C(=O)OCC(=O)NCC2CCCO2)cc1[N+](=O)[O-] (stereo not drawn)	/	10µM*	/	/	/	7.94µM*
CC(=O)c1ccc(N2CCN(C(=O)Nc3ccc(Cl)cc3)CC2)cc1	-9.3	?	-21.5%	-19.6%	16.4µM*	10.3µM*
O=C(NCCCN1CCN(c2ccccc2F)CC1)C1CCN(S(=O)(=O)c2cccs2)CC1	10.0	12.6µM*	1.8%	-20.9%	-22.7%	?
Cn1nc(C(=O)NC2CCC(O)CC2)c2ccccc2c1=O (stereo not drawn)	17.0	1.5%	1.3%[9.24 µM]	1.5%	24.5%	5.9%
O=[N+]([O-])c1ccc(O)c(/C=N/Nc2ncnc3c2cnn3-c2ccccc2)c1	202.2	3.66µM*	?	?	?	3.66µM*
CCOC(=O)c1c2c(n(Cc3ccccc3)c1C)C(=O)C(=O)c1ccccc1-2	-100.3*	0.581µM*	23.1µM*	?	/	1.16µM*
Cc1ccc2c(c1)/C(=C/c1ccccc1)C(=O)N2	-82.0*	-11.7%	-25.9%	?	-29.8%	?
CCN(CC)C(=O)[C@H]1CC(CC(=O)NCCCOC)C(=O)N2CCc3c([nH]c4ccccc34)[C@]12C (stereo partly drawn)	20.8	0.0%	-2.2%	-2.4%	15.7%	-7.3%
Cc1csc(=O)n1CC(=O)Nc1ccc(Cl)cc1F	-12.5	?	-0.1%[9.24 µM]	2.1%	12.9%	-24.0%
Cc1ccc(SCc2cc(=O)[nH]c(/N=C(\N)Nc3ccccc3Sc3ccccc3)n2)cc1	25.5	?	-1.7%	-6.5%	-0.8%	29.1µM*
COc1cccc(NC(=S)N/N=C2/CCCCc3ccccc32)c1	-3.0	?	-6.1%	0.1%	?	?
COc1cc2c(cc1OC)C(=O)C(Br)CC2 (stereo not drawn)	1.7	3.66µM*	?	?	/	4.61µM*
Cc1nc2c(C(=O)NCc3ccccc3)cnn2c(C)c1Cc1ccc(F)cc1	/	7.31µM*	/	/	/	8.2µM*
CC[C@]12c3[nH]c4cc(-c5ccco5)ccc4c3CCN1C(=O)[C@@H](CC(=O)NC/C=C(\C)CCC=C(C)C)C[C@@H]2C(=O)N1CCN(C(=O)c2ccco2)CC1	?	?	-20.3%	?	?	20.6µM*
Cc1nc(C(F)(F)F)ccc1C(=O)N1CCC1(C)C(=O)NCc1ccc(Cl)cc1 (stereo not drawn)	-9.1	-29.0%	15.1%	14.3%	/	?
COc1ccc(C2c3cc(OC)c(OC)cc3CCN2C(=O)c2cccc([N+](=O)[O-])c2)cc1OC (stereo not drawn)	-15.3	-23.5%	-9.4%	-5.3%	?	?
COc1ccc(-c2ccc3c(=O)cc(-c4ccsc4)oc3c2)cn1	-3.8	18.4µM*	-11.3%	5.9%	-19.7%	?
CCCn1c2ccccc2c2cnn(CC(=O)N(Cc3ccccc3)C(C)C)c(=O)c21	/	23.1µM*	/	/	/	18.4µM*
c1ccc2c(c1)OCCOCCOCCOCCOc1ccccc1OCCOCCOCCO2	-4.0	14.6µM*	-6.0%	-17.6%	-27.2%	18.4µM*
Cc1nc(C(=O)NNC(=O)c2ccc(Cl)cc2)c(C(F)(F)F)o1	/	?	-14.2%	?	?	?
COC(=O)c1ccccc1NC(=O)c1c(NC(=O)c2ccco2)sc2c1CCC(C(C)(C)C)C2 (stereo not drawn)	/	-9.9%	/	/	/	4.1%
CCCCCCN1C[C@H](O)[C@@H](n2cc(COC(=O)c3ccccc3)nn2)C[C@@H]1c1ccccc1	16.2	-25.2%	-2.3%	1.7%	/	-5.0%
CN(C(=O)CCNC(=O)Cn1cnc2ccccc2c1=O)c1ccccc1F	78.5	10.7%	5.0%	10.6%	11.8%	-27.2%
COc1ccc(Cn2c(=O)[nH]c3cc(C(=O)Nc4ccccc4C)ccc32)cc1	-29.1	-14.8%	-1.7%	-2.8%	-11.2%	-23.4%
SMILES	IL-1B inflam inh	DT40 TDP1 CPT	HT1080NT lethal	HT1080 IDH1KD tx	ELG1 DNA repair	DT40 TDP1 no CPT
Cc1cc(Cl)c(OCCOCCN2CCCC(C)C2)c(Br)c1 (stereo not drawn)	-15.4	29.1µM*	18.4µM*	?	-11.6%	16.4µM*
COc1cccc(CNC(=O)c2cnc(N3CCCC3)nc2C)c1	/	1.1%	/	/	/	-16.6%
Cc1ccc(CN(C(=O)c2ccc([N+](=O)[O-])cc2)C2CCS(=O)(=O)C2)o1 (stereo not drawn)	0.9	?	3.7%	-0.9%	15.4%	?
NS(=O)(=O)c1ccc(NC(=S)N2CCN(c3cccc(Cl)c3)CC2)cc1	-3.1	?	?	?	-22.5%	7.31µM*
O=C(COC(=O)C1CC(=O)N(Cc2ccccc2)C1)Nc1cccc([N+](=O)[O-])c1 (stereo not drawn)	12.5	-3.2%	16.6%	6.7%	23.5%	1.1%
COc1ccc(C(=O)Nc2ccc(N3CCN(C(=O)c4ccccc4C)CC3)cc2)cc1	?	8.2µM*	-2.0%	7.0%	?	8.2µM*
Cc1noc(/C=C/c2ccco2)c1S(=O)(=O)N1CCC(C(=O)N2CCc3ccccc3C2)CC1	?	20.6µM*	-15.1%	-17.1%	?	18.4µM*
Cn1c(=O)c2c(nc(NCCO)n2C)n(C)c1=O	9.0	-8.8%	?	15.6%	10.3%	-10.6%
CCOC(=O)c1cc(C#N)c(N2CCN(C(=O)c3cccc(C(F)(F)F)c3)CC2)nc1C(F)(F)F	?	?	2.5%	?	?	14.6µM*
CN(C(=O)c1cccc(NC(=O)Cc2ccc(NC(=O)C3CCCN(C(=O)C4CCCCC4)C3)cc2)c1)C1CCCC1 (stereo not drawn)	37.9	?	-2.1%	-1.7%	/	?
O=C(O)C1C2OC3C(OC(=O)C31)C2Br (stereo not drawn)	-3.1	-2.1%	7.5%	6.8%	/	-5.6%
O=C(O)CCSc1nc2ccccc2n1Cc1ccccc1	40.0	-10.5%	8.9%	-0.6%	-1.0%	-0.2%
CCc1ccc([C@@H]2C[C@H]3[C@@H](CN2S(=O)(=O)c2ccc(C)cc2)C(=O)C[C@@H](c2cccc(Cl)c2)N3S(=O)(=O)c2ccc(C)cc2)cc1	46.5	-19.3%	-9.4%	-5.6%	/	?
Cc1nc(-c2ccc(C)c(S(=O)(=O)N3CCC(C(=O)NCc4ccc(F)cc4)CC3)c2)no1	/	2.59µM*	/	/	/	5.17µM*
CCOC(=O)c1nn(-c2ccc(F)cc2)cc1O	-7.3	13.2%	?	14.6%	?	10.8%
O=C1N=C(N2CCOCC2)S/C1=C/c1cc2c(cc1[N+](=O)[O-])OCO2	-99.8*	11.6µM*	?	?	?	13µM*
COc1ccccc1CNc1cc(-c2ccccc2)nc2nncn12	/	23.1µM*	/	/	/	16.4µM*
CC(=O)c1ccc(NC(=O)C(C)N2CCN(C/C=C/c3ccccc3)CC2)cc1 (stereo not drawn)	-1.8	-15.6%	-12.2%	-1.2%	?	?

Source: PubChem (National Center for Advancing Translational Sciences (NCATS))
